Activity change, negative = inhibition data for 83 compounds are collected here from PubChem BioAssay AID1259415 (National Center for Advancing Translational Sciences (NCATS), 2018).

SMILES strings stand for the structures. Hit rate of the full screen: of about 410,000 compounds, about 18,000 (4.4%) were called active. About 7% were inconclusive and are not listed. The full list was thinned out, with actives kept by preference. Unmarked numbers belong to inactive results. Cut-off read from the data, not from the text of the source: active = activity change below about -60%; inconclusive = no clear call, values can overlap the other calls; inactive = above about -39%.
% is set by controls: 0 for no effect and ±100 for the full control effect.

A short description of the assay: qHTS Assay for inhibitors of the human cytomegalovirus (HCMV). The conditions noted are these: HFF cells, HCMV-luciferase reporter, 72 h; at 57.5 µM; hits give low values. The method, boiled down: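 Steps: HFFs plated, 16 h 37C; compounds added; HCMV-luciferase added to MOI 1 PFU/cell; 72 h 37C; OneGlo reagent, 5 min room temperature; luminescence read, normalized to controls.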
Consider `COc1cc(CNCCSc2nnnn2C)ccc1OCc1ccc(Cl)cc1Cl`, for which the activity change, negative = inhibition is -13.2%.

In the case of `O=C1Cc2cc(S(=O)(=O)Nc3ccc(OC(F)(F)F)cc3)cc3c2N1CCC3`, the activity change, negative = inhibition was 14.6%.

With `CC(C)CCN1CCN=C1N(C)C`, the activity change, negative = inhibition was 3.25%.

With `Cn1nccc1C(=O)NC1CCCc2c1cnn2-c1ccccc1F` (stereo not drawn), the activity change, negative = inhibition was -80% (active).

Take `Cc1nc2c(-c3ccccc3)c(C)nn2c(C)c1CCC(=O)NCCc1ccccc1`: the activity change, negative = inhibition is 11.4%.

In the case of `CCC(=O)NC(NCC1CCCO1)C(Cl)(Cl)Cl` (stereo not drawn), the activity change, negative = inhibition is -10.5%.

Consider `Cc1cc(NC(=O)c2cccc(Cl)c2)ccc1-c1cc2ccccc2oc1=O`, for which the activity change, negative = inhibition is 28.2%.

As for `O=C(CNC(=O)c1ccco1)OCC(=O)c1ccccc1`, the activity change, negative = inhibition is 49.6%.

With `CC(OC(=O)CN1C(=O)C2CCCCC2C1=O)C(=O)Nc1ncc(Cl)cc1Cl` (stereo not drawn), the activity change, negative = inhibition is 22.5%.

For `CC(OC(=O)c1c(F)cccc1F)C(=O)NCCC1=CCCCC1` (stereo not drawn), the activity change, negative = inhibition was 20.1%.

As to `Cc1ccccc1OCC(=O)Nc1ccc(N2CCN(C(=O)C(C)C)CC2)c(Cl)c1`, the activity change, negative = inhibition was 1.1%.

In the case of `COc1cc(NC(=O)Cn2c(=O)n(Cc3ccco3)c(=O)c3oc4ccccc4c32)cc(OC)c1`, the activity change, negative = inhibition is -18.5%.

For `O=C(NCCCO)C(=O)Nc1c2c(nn1-c1ccccc1)CSC2`, the activity change, negative = inhibition is -2.71%.

In the case of `Cn1c(=O)sc2cc(NS(=O)(=O)c3ccc(C(C)(C)C)cc3)ccc21`, the activity change, negative = inhibition is -1.79%.

For `COC(=O)c1c(NC(=O)CSc2nncs2)sc2c1CCCCC2`, the activity change, negative = inhibition is -61.6% (active).

Take `COC(=O)c1ccc(NC(=O)c2cc3c(CO)cnc(C)c3oc2=Nc2cccc(C(N)=O)c2)cc1`: the activity change, negative = inhibition was -2.9%.

In the case of `Cc1ccc(S(=O)(=O)NCCC(=O)OCC(=O)N(C)c2ccccc2)cc1`, the activity change, negative = inhibition was 2.56%.

For `Cn1c(SCc2c(F)cccc2Cl)nnc1-c1cnccn1`, the activity change, negative = inhibition is -2.73%.

On to `Cn1nccc1NS(=O)(=O)c1ccc(F)cc1`, for which the activity change, negative = inhibition was 19.9%.

Regarding `O=C(NNC1=NCCC1)c1cccc(S(=O)(=O)N2CCCCC2)c1`, the activity change, negative = inhibition is -11.4%.

In the case of `COc1cccc(C(=O)N2CCC(n3nccc3NC(=O)C3CCOC3)CC2)c1` (stereo not drawn), the activity change, negative = inhibition was -18.9%.

In the case of `CCc1nc(C)cn1S(=O)(=O)c1cc(OC)c(C)cc1C`, the activity change, negative = inhibition is -33.9%.

Turning to `CCS(=O)(=O)N1CCC(n2c(C)nc3cccnc32)CC1`, the activity change, negative = inhibition was -0.684%.

`Cc1ccc2nc(COc3cccc(NC(=O)c4cccc(Cl)c4)c3)cc(=O)n2c1`: the activity change, negative = inhibition was 9.28%.

Take `COc1ccc(CNC(=O)c2cc3c(=O)[nH]c4ccccc4c3s2)cc1`: the activity change, negative = inhibition was -6.89%.

As to `O=c1c2ccccc2[nH]c(=S)n1-c1cccc(Cl)c1`, the activity change, negative = inhibition was -21.9%.

On to `O=C(Cn1c(=O)n(-c2ccc(F)cc2)c(=O)c2sc3ccccc3c21)NC1CCCC1`, for which the activity change, negative = inhibition was -5.96%.

Turning to `CCOC(=O)c1c(NC(=O)C2(C)Cc3ccccc3C(=O)O2)sc2c1CCCC2` (stereo not drawn), the activity change, negative = inhibition is -77.4% (active).

For `Cc1ccc(-c2nn3c(=O)cc(CN4CCN(S(=O)(=O)c5ccc(Cl)cc5)CC4)nc3s2)cc1`, the activity change, negative = inhibition was -1.44%.

`CSc1cccc(NC(=O)CN2C(=O)CCc3cc(S(=O)(=O)N4CCCCC4)ccc32)c1`: the activity change, negative = inhibition is 23.2%.

Regarding `CCOc1cc2[nH]c(=S)n(CCN3CCCCC3C)c(=O)c2cc1OCC` (stereo not drawn), the activity change, negative = inhibition was 0.001%.

Regarding `CC(=O)Nc1ccc(NC(=O)CSc2nnc(C3CC3)n2-c2ccccc2)cc1`, the activity change, negative = inhibition is 0%.

`O=C(COc1ccc(S(=O)(=O)N2CCCC2)cc1[N+](=O)[O-])N1CCCCC1`: the activity change, negative = inhibition was -8.38%.

For the compound `CCOc1cc(N2CCOCC2)c(OCC)cc1NC(=O)COc1cccc2cccnc12`, the activity change, negative = inhibition was -104% (active).

`O=C(Nn1cc(C(=O)N2CCN(c3ccccc3F)CC2)c2ccccc2c1=O)c1cnccn1`: the activity change, negative = inhibition was 43.2%.

Take `COc1ccccc1OC(=O)c1ccc(C)c(S(=O)(=O)N2CCOCC2)c1`: the activity change, negative = inhibition is 2.56%.

Take `Cn1nc(-c2ccccc2)c2cc([N+](=O)[O-])ccc21`: the activity change, negative = inhibition was -91.8% (active).

For `Cc1nc2c(-c3ccc(F)cc3)c(C)nn2c(C)c1CCC(=O)N1CCN(c2ccccn2)CC1`, the activity change, negative = inhibition is -68.5% (active).

In the case of `COc1ccc(-c2nn(CC(=O)Nc3ccccc3F)c3c2cnc2ccc(F)cc23)cc1`, the activity change, negative = inhibition was 39.2%.

With `Cc1cc(=O)c2cc(C(=O)Nc3cccc(C)c3C)ccc2[nH]1`, the activity change, negative = inhibition is -7.29%.

In the case of `Cc1ccc(CNC(=O)Nc2nnc([C@H]3C[C@H](O)[C@@H](CO)O3)s2)cc1`, the activity change, negative = inhibition was -100% (active).

As to `Cc1cccc(Cc2c(C)nc3nc(SCc4ccccc4Cl)nn3c2C)c1`, the activity change, negative = inhibition was 4.98%.

As for `O=C(O)c1cc2c(cc1NC(=O)c1c(F)cccc1Cl)OCCCO2`, the activity change, negative = inhibition was -29.4%.

On to `CN1CCN(c2oc(-c3ccc(COc4ccc(Cl)cc4)o3)nc2C#N)CC1`, for which the activity change, negative = inhibition was -31.4%.

In the case of `O=S(=O)(NCC(c1ccco1)N1CCOCC1)c1cc(F)ccc1F` (stereo not drawn), the activity change, negative = inhibition is 10.6%.

`COc1ccccc1CNc1ccc(-c2nc(-c3ccccc3C)no2)cc1[N+](=O)[O-]`: the activity change, negative = inhibition is 3.35%.

Regarding `CCn1c(SCC(=O)NC2CC2)nnc1-c1ccccn1`, the activity change, negative = inhibition is -72.6% (active).

Consider `N#Cc1ccc(CSc2nnc3ccccn23)cc1`, for which the activity change, negative = inhibition is -25.8%.

With `CCOC(=O)[C@]12CCCC=C1N(CCC1=CCCCC1)C(=O)[C@H](CC(=O)NCCCCc1ccccc1)C2`, the activity change, negative = inhibition was -18.4%.

On to `CC(=O)c1cc(CN2CCC(C(=O)Nc3cccc(-c4cscn4)c3)CC2)cs1`, for which the activity change, negative = inhibition was -30.7%.

For the compound `Cc1[nH]c(C)c(S(=O)(=O)N2CCN(c3cccc(C(F)(F)F)c3)CC2)c1C(=O)N1CCCC1`, the activity change, negative = inhibition was -9.51%.

Consider `CC(=O)Oc1cc2c(C(=O)NCCN3CCOCC3)c(C)oc2c2ccccc12`, for which the activity change, negative = inhibition was 55.4%.

With `CCN(CC)S(=O)(=O)c1cccc(NC(=O)c2ccc(S(=O)(=O)N3CCCC3)cc2)c1`, the activity change, negative = inhibition was -65.5% (active).

As for `Cc1ccc2nc(/C(C#N)=C\c3ccc(OC(=O)c4cccs4)cc3)[nH]c2c1`, the activity change, negative = inhibition is -67.5% (active).

For the compound `Cc1nc(NC(CC(C)C)C(=O)O)c2nc(C)oc2n1` (stereo not drawn), the activity change, negative = inhibition is -6.81%.

Turning to `O=C1/C(=C/c2ccc(F)cc2)SC(=S)N1CCCC(=O)N1CCCCC1CCO` (stereo not drawn), the activity change, negative = inhibition was -100% (active).

As to `CCCNC(=O)C1(C)CCCN(Cc2cccc(C(F)(F)F)c2)C1` (stereo not drawn), the activity change, negative = inhibition is -32.6%.

Consider `O=C(CSc1ccccc1)Nc1cccc(S(=O)(=O)N2CCCCC2)c1`, for which the activity change, negative = inhibition is -4.82%.

Take `CCCn1c(N)c(C(=O)CSc2nnc(Cc3cccs3)n2C2CC2)c(=O)[nH]c1=O`: the activity change, negative = inhibition is -9.71%.

As to `Cc1ccc(Cn2c(=O)n(Cc3nc(-c4ccccc4)no3)c(=O)c3cc4c(cc32)OCO4)cc1`, the activity change, negative = inhibition is -3.37%.

Turning to `Cc1cc(-c2n[nH]c(=S)n2/N=C/C(Br)=C/c2ccccc2)n[nH]1`, the activity change, negative = inhibition is -95% (active).

With `CCCC(=O)Nc1nnc(CC(=O)OCC)s1`, the activity change, negative = inhibition was 69.6%.

In the case of `Cc1ccccc1OCC(=O)Nc1c(C(=O)Nc2ccccc2F)oc2ccccc12`, the activity change, negative = inhibition is 11.7%.

With `COc1cccc(/C=C/c2ccc3ccccc3n2)c1OC(C)=O`, the activity change, negative = inhibition is -95.1% (active).

In the case of `Cc1ccc(Cn2c(CCCNC(=O)C3CCCCC3)nc3ccccc32)cc1`, the activity change, negative = inhibition is -11.7%.

For `CCCN(C(=O)Cn1ncc2c([nH]c3ccc(C)cc32)c1=O)c1ccccc1C`, the activity change, negative = inhibition is -8.94%.

Take `COc1cccc(/C=C2\Sc3ccc(C(=O)NCC4CCCO4)cc3N(C)C2=O)c1` (stereo not drawn): the activity change, negative = inhibition was -14.4%.

In the case of `C=CCOC(=O)C1=C[C@@H](c2ccc3c(c2)OCO3)C[C@@H](OCCCCO)O1`, the activity change, negative = inhibition is 20.6%.

With `COc1cccc(CNC(=O)C(NS(=O)(=O)c2ccc3nc(C)sc3c2)C(C)C)c1` (stereo not drawn), the activity change, negative = inhibition is -9.19%.

Take `Cc1ncoc1C(=O)NCCC(c1ccccc1)c1ccccc1`: the activity change, negative = inhibition is -6.8%.

With `Nc1nnc2c(C(F)(F)F)nc3ccccc3n12`, the activity change, negative = inhibition is 1.13%.

`O=[N+]([O-])c1ccc(Oc2ccc(F)cc2Br)c2ccncc12`: the activity change, negative = inhibition is -78.1% (active).

As for `OCCC1CN(Cc2ccc3nsnc3c2)CCN1C1CCCCC1` (stereo not drawn), the activity change, negative = inhibition is 11.1%.

`Oc1ccccc1-c1cc(-c2ccc(Cl)cc2)n[nH]1`: the activity change, negative = inhibition is -20.6%.

Turning to `Cc1cc(C)c(OCCN2CC(C)OC(C)C2)c(Br)c1` (stereo not drawn), the activity change, negative = inhibition was -20%.

For the compound `O=C(Cn1cc(-c2nnnn2-c2ccc(Cl)cc2)c(=O)c2ccccc21)c1ccccc1`, the activity change, negative = inhibition is -9.79%.

`CCOC(=O)c1c(NC(=O)/C(C#N)=C/c2ccccc2)sc2c1CCC2`: the activity change, negative = inhibition was 2.23%.

Take `CCCCCCCCn1c2c(c(=N)c3c1CCC3)CCCC2`: the activity change, negative = inhibition was -99.4% (active).

For `C=CCNC(=S)NNC(=O)c1ccc(Br)o1`, the activity change, negative = inhibition was -7.15%.

For `Cc1nn(-c2ccccc2)c(C)c1NC(=O)COc1ccc(Cl)cc1Cl`, the activity change, negative = inhibition was -98.7% (active).

For the compound `Cc1n[nH]c(=O)c2c(NC(=O)CSc3ccccc3F)oc(C)c12`, the activity change, negative = inhibition was -30.8%.

Regarding `COc1ccc(-c2nc3ccccc3s2)cc1NC(=O)COc1ccccc1C`, the activity change, negative = inhibition was 47.9%.

As to `COc1ccc(Cl)cc1NC(=O)CCn1c(=O)c2cccn2c2ccccc21`, the activity change, negative = inhibition was 4.3%.
